# Test results taken from PubChem BioAssay (NCI).
# About 79,000 compounds went through this panel and 15% of them were active in at least one assay; those are over-represented in the sample as a whole. A number with no mark means an inactive call. The source made the active and inactive calls. No stated cut-off is given here; in the data, active means growth inhibition above about 70%; inactive means the rest.
# Columns and labels:
# [1] = NCI Yeast Anticancer Drug Screen. Data for the rad50 strain (AID 155);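 further: 0% = growth of vehicle-only cultures of the same strain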; conditions: S. cerevisiae rad50 strain growth inhibition, hits give high values
# In short: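 Readout: growth inhibition relative to vehicle-treated cultures. Compound exposure was carried out in a genetically defined yeast strain deficient in DNA damage repair.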
# [2] = NCI Yeast Anticancer Drug Screen. Data for the mec2-1 strain (AID 157); conditions: S. cerevisiae mec2-1 strain, hits give high values
# In short: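 Strain: mec2-1 (DNA repair/cell cycle alteration). Compound exposure, then growth measured; inhibition expressed relative to vehicle.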
# [3] = NCI Yeast Anticancer Drug Screen. Data for the sgs1 mgt1 strain (AID 161);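 further: 0% = growth of cultures given vehicle only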; conditions: S. cerevisiae sgs1 mgt1 strain, hits give high values
# In short: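 Read-out: growth inhibition vs vehicle controls. Cells: mutant yeast strain deficient in DNA damage repair.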
# [4] = NCI Yeast Anticancer Drug Screen. Data for the cln2 rad14 strain (AID 165);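 further: 0% = growth equal to vehicle treated cultures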; conditions: S. cerevisiae cln2 rad14 strain, hits give high values
# In short: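 Compounds are applied to the cln2 rad14 yeast strain, and growth is then compared with that of vehicle-treated cultures to give inhibition.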
# [5] = NCI Yeast Anticancer Drug Screen. Data for the bub3 strain (AID 167); conditions: S. cerevisiae bub3 mutant strain, hits give high values
# In short: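 Readout: yeast growth inhibition, expressed relative to vehicle-only wells. The test organism is a mutant strain from a panel with lesions in DNA repair or checkpoint genes.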
# [6] = NCI Yeast Anticancer Drug Screen. Data for the mlh1 rad18 strain (AID 175); conditions: S. cerevisiae mlh1 rad18 strain growth inhibition, hits give high values
# In short: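 Read-out is yeast growth inhibition, calculated against vehicle-only controls. The compound was applied to a strain engineered with DNA damage repair alterations.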
# [7] = at 5.0 µM (retest, dose inferred, filed as 0.5)
# [8] = at 50.0 µM (retest, dose inferred, filed as 5.0)
SMILES,"growth inhibition [1, 7] [%]","growth inhibition [1, 8]",growth inhibition ([1]; at 50.0 µM),"growth inhibition [2, 7] [%]","growth inhibition [2, 8]",growth inhibition ([2]; at 50.0 µM),"growth inhibition [3, 7] [%]","growth inhibition [3, 8]",growth inhibition ([3]; at 50.0 µM),"growth inhibition [4, 7] [%]","growth inhibition [4, 8]",growth inhibition ([4]; at 50.0 µM),"growth inhibition [5, 7] [%]","growth inhibition [5, 8]",growth inhibition ([5]; at 50.0 µM),"growth inhibition [6, 7] [%]","growth inhibition [6, 8]",growth inhibition ([6]; at 50.0 µM)
CC(C)CCCC(C)C1CCC2C3CC=C4CC(OC(=O)Nc5ccc(S(=O)(=O)c6ccc(F)cc6)cc5)CCC4(C)C3CCC12C (configuration not stated),3,2%,96.3% (active),1,4%,98% (active),0,0%,97.8% (active),3,9%,51.5%,1,-12%,96.7% (active),4,-6%,96.4% (active)
Cn1cnc([N+](=O)[O-])c1Sc1nnnn1-c1ccccc1,53,86% (active),82% (active),29,70% (active),75.8% (active),47,71% (active),68.7%,32,51%,36.1%,42,75% (active),80.8% (active),60,91% (active),80.5% (active)
Clc1ccccc1C=Nc1cccc2ccccc12,-10,-24%,22.4%,-14,-17%,32.4%,,,,18,8%,13.9%,13,-3%,35.8%,-33,-54%,23.4%
Cc1c2ccccc2cc2c1ccc1cccc(F)c12,4,90% (active),84.4% (active),11,95% (active),48%,,,,8,93% (active),23.9%,4,91% (active),79% (active),10,92% (active),59.1%
COc1ccc(C(c2c(O)c3ccccc3oc2=O)N2CCOCC2)cc1 (configuration not stated),-30,-14%,-8.2%,-10,-6%,-3.1%,,,,-19,-17%,76.5% (active),-14,22%,-14%,-34,-30%,-12%
COC(=O)/C=C1/OC(c2ccccc2)=CC1=O,31,31%,87.5% (active),8,8%,91.7% (active),22,22%,57%,-2,-2%,70.3% (active),0,0%,85.8% (active),9,9%,86.2% (active)
O=[N+]([O-])c1ccc(C2=C[P+](c3ccccc3)(c3ccccc3)C=C(c3ccccc3)O2)cc1,29,97% (active),91% (active),21,98% (active),90.4% (active),18,99% (active),85.2% (active),,,,45,98% (active),92.2% (active),22,97% (active),92.2% (active)
CC1(C)COC(c2cccc(C(O)c3ccc(Cl)cc3)c2)=N1 (configuration not stated),40,99% (active),47%,-19,99% (active),68%,-23,99% (active),72.5% (active),-2,99% (active),40.5%,-21,99% (active),52.5%,26,99% (active),54.1%
CN(NC(=O)/C(=C/c1ccc2c(c1)OCO2)NC(=O)c1ccccc1)c1ccnc2cc(Cl)ccc12,-7,-10%,89.7% (active),-15,-2%,46%,,,,22,11%,55.6%,8,33%,72.2% (active),10,11%,87.7% (active)
CCc1c(O)sc2c(c1=O)C(=NCC(C)C)CC(C)(C)N2,-5,5%,40.3%,15,34%,24.1%,,,,-14,-7%,27.4%,2,4%,10.8%,-12,-6%,53.9%
